Hit rate of the full screen: of about 48,000 compounds, about 13,000 (27%) showed an effect of 50% or more. The list shows a part of the results.
These compounds were tested on Wolbachia pipientis (assay: Anti-Wolbachia Cell-Based Screen). Settings: 5 µM.
Format: functional
Design: scale not given: in the data most compounds retested in dose-response had high values

| SMILES | Percent Effect [%] |
| --- | --- |
| COc1cc(F)ccc1-c1cc(CO)ccn1 | -29.15 |
| COc1c(C)cnc(CN2CCC(N(C)C(=O)C(C)OC)CC2)c1C (configuration not stated) | 99.72 |
| CC(=O)N(Cc1ncc(C)o1)C1CCN(Cc2cccc(C#N)c2)C1 (configuration not stated) | -1.585 |
| CNC(=O)[C@@]12CCO[C@@H]1CCN(S(=O)(=O)c1ccccc1C)C2 | -56.15 |
| COCCN1CCN(C(=O)C(c2cccc(F)c2)N(C)C)CC1 (configuration not stated) | -2.953 |
| COC(=O)N1CCc2ccc(NC(=O)c3cn(C)nn3)cc2C1 | 2.493 |
| O=C1CC(c2ccc(C(=O)O)cc2)c2ncn(-c3cccc(F)c3)c2N1 (configuration not stated) | 4.592 |
| CC(C)(C)N1CC(C(=O)NCc2cn3cccnc3n2)CC1=O (configuration not stated) | -9.989 |
| NS(=O)(=O)c1cnn(-c2ccc(NC(=O)C3CCCCC3)cn2)c1 | -15.76 |
| CC(CCc1ccccc1F)C(=O)NS(C)(=O)=O (configuration not stated) | -12.84 |
| Cc1cccc(C(=O)N2CCO[C@H]3[C@H](OCCN(C)C)CC[C@@H]32)n1 | 97.76 |
| O=S(=O)(c1ccc(Cl)cc1)N1CCOC[C@H](Oc2cnccn2)C1 | -1.113 |
| COc1ncc(-c2nccn2CCN(C)C)cn1 | -13.85 |
| COCc1noc(CCNc2nc(CC3CC3)nc3c2CCNCC3)n1 | -2.883 |
| Cc1c(C(=O)NS(=O)(=O)c2ccc(F)cc2)cnn1CC(C)C | 6.603 |
| COc1ccc(NC(=O)c2cccc(OC)c2OC)cc1 | -22.1 |
| COc1ccc(C(=O)N2CCC(Nc3cccnn3)CC2)cn1 | 104 |
| CN(C(=O)CNc1ccc(C#N)cc1)C1CCCCC1 | -20.31 |
| CCOC(=O)CCC(=O)N1CC(c2nc(Cc3ccccc3)no2)C1 | -13.25 |
| CCCn1cc(NC(=O)Nc2ccc(F)c(C(=O)NC)c2)cn1 | 109.9 |
| Cc1noc(C)c1CN(C)c1ncnc2ccccc12 | 85.55 |
| Cc1cccc(CN2CCN(C(=O)c3cnc(C)[nH]c3=O)CC2)c1 | -2.506 |
| O=C(N1CCCC1)N1CCC2(CC(=O)N(c3ccc4c(c3)OCO4)C2)C1 (configuration not stated) | -19.45 |
| Cc1cc(C)n(CC2(CNC(=O)C(c3ccccc3F)N(C)C)CC2)n1 (configuration not stated) | -12.38 |

| SMILES | Percent Effect [%] |
| --- | --- |
| O=S(=O)(Nc1cn[nH]c1)c1ccc(F)c(Br)c1 | -20.95 |
| Cc1ccc(CNC(C)c2ccc3[nH]c(=O)[nH]c3c2)s1 (configuration not stated) | 0.5584 |
| CCOCCCNC(=O)c1nc2c(s1)CCCN2c1ccc(C)nn1.O=C(O)C(F)(F)F | -5.598 |
| CCOCCN1CCN(c2ccc(C#N)cn2)CC1CC (configuration not stated) | 137.2 |
| CCCc1nc(C)c(C(=O)NC2CCN(C3CC3)C2)s1 (configuration not stated) | 4.49 |
| CN(CCC#N)C(=O)CN1CCCC1c1ccsc1 (configuration not stated) | 1.248 |
| CC(C)Cc1noc(CNc2cccc(-c3nnnn3C)c2)n1 | 3.895 |
| COc1cccc(CCNC(=O)CN2CCN(C)CC2C)c1 (configuration not stated) | 5.841 |
| CCS(=O)(=O)N1CCO[C@H]2[C@H](OCCCn3cccn3)CC[C@@H]21.O=C(O)C(F)(F)F | 3.946 |
| Fc1cccnc1Oc1cc(F)c(CN2CCCC2)c(Cl)c1 | 96.1 |
| Cc1cccc(CN2C[C@@H]3CN(C(=O)C4CCOC4)C[C@@H]3C2=O)c1 (some centres not stated) | 100.9 |
| O=C1CC2(CCSC2)C(=O)N1Cc1ncc(-c2ccccc2)o1 (configuration not stated) | -14.26 |
| COCCN1CCC(C(=O)N(C)Cc2cccc(Cl)c2)C1 (configuration not stated) | -62.62 |
| Cc1ccsc1[C@@H]1CCN(C(=O)Cc2ccc(O)cc2)C[C@H]1O | -5.599 |
| COc1ccc(N2CCN(C(=O)Cn3nccc3C)CC2(C)C)cc1 | 3.492 |
| CC(C)CNC(=O)c1nc2c(s1)CCN(C(=O)c1ccc(Cl)cc1)CC2 | -4.208 |
| COc1ccnc(N2CCN(CC(=O)N3CCOCC3)CC2)n1 | 3.835 |
| COc1ccc(CN2CCC(c3cc(O)nc(C)n3)C2)c(F)c1 (configuration not stated) | 113.4 |
| Cn1cc(CCNC(=O)NCc2nnc3n2CCC3)cn1 | -8.052 |
| O=C(O)C(F)(F)F.c1ccc(N2CCCC3(COCCN(c4nccs4)C3)C2)nc1 (configuration not stated) | -9.014 |
| O=c1n(Cc2cccc(C(F)(F)F)c2)nc2ncccn12 | 134.4 |
| Cc1nnc(CN(Cc2ccccc2C(F)(F)F)C2CC2)o1 | -10.33 |
| CC(C)NC(=O)C1CN(Cc2ccsc2)Cc2ccnn2C1.O=C(O)C(F)(F)F.O=C(O)C(F)(F)F (configuration not stated) | 1.409 |
| CC(C)CCOc1ccc(C(C)NC(=O)Cn2cccnc2=O)cc1 (configuration not stated) | -2.548 |

| SMILES | Percent Effect [%] |
| --- | --- |
| Cn1cc(S(=O)(=O)NC(=O)C2(c3cccc(Cl)c3)CC2)cn1 | 9.889 |
| NS(=O)(=O)Cc1ccc(CNC(=O)NCC2CCOC2)cc1 (configuration not stated) | -4.862 |
| CC(=O)N1CCCN(C(=O)Cc2ccc3c(c2)OCO3)CC1 | 1.177 |
| CCn1cc(S(=O)(=O)N2CCCC3(CC=CNC3=O)C2)c(C)n1 (configuration not stated) | 118.1 |
| O=C(C1CCCC1)N1CCN(Cc2ccncc2)[C@@H]2CS(=O)(=O)C[C@@H]21 | -3.8 |
| O=C1CCCN1Cc1ncn2c1CN(C(=O)Cc1ccccc1)CCC2 | 99.41 |
| Cc1c[nH]c(C2CCCN(C(=O)CCc3c(C)n[nH]c3C)C2)n1 (configuration not stated) | 139.5 |
| Fc1ccc(CN2CCO[C@H]3[C@H](OCc4ccncc4)CC[C@@H]32)cc1.O=C(O)C(F)(F)F.O=C(O)C(F)(F)F | 140.9 |
| Cc1cc(C(=O)N2C[C@@H]3COC[C@]3(c3nnc(C)o3)C2)on1 | 27.9 |
| Cc1nn(CC(C)C)c(N(C)C)c1CNCc1ccnn1C | 113.6 |
| CCNC(=O)[C@@H]1C[C@H](NC(=O)c2ccccc2C#N)CN1CCCSC | -7.827 |
| Cc1ccc(-c2c[nH]c([C@@H]3COCCN3Cc3cccnc3)n2)cc1 | -11 |
| Cc1nn(C)c(C)c1C1COCCN1C(=O)c1cnc(N)c(Cl)c1 (configuration not stated) | 1.304 |
| CC(C)(CNc1ccc2ccc(F)cc2n1)NS(C)(=O)=O | -16.93 |
| CN1CCN(C2CCN(Cc3ccc(Cl)s3)CC2)C1=O | -8.107 |
| CCCn1cnnc1CN(C)C(=O)C1CCC(=O)N(C2CCCC2)C1 (configuration not stated) | -9.656 |
| COCCN(Cc1ccc(F)cc1Cl)C(=O)c1csnn1 | 2.289 |
| Cc1ccc(OCCCNC(=O)NC(C)c2nncn2C)cc1 (configuration not stated) | 6.672 |
| O=S(=O)(NCc1ccccc1Cn1cncn1)N1CCCCCC1 | 113.8 |
| Cc1cnn(CC2CCCN2CC(=O)Nc2nccs2)c1 (configuration not stated) | 91.79 |
| COc1ccc2c(c1)C(C(=O)N(C)CCCc1cnn(C)c1)CC(=O)N2 (configuration not stated) | -51.57 |
| O=C1Nc2ccccc2NC12CCN(c1cccc(C(F)(F)F)n1)CC2 | -10.36 |
| O=C(c1ccc(O)nc1)N1CCC(Nc2cccnn2)CC1 | 95.42 |
| Cn1cnc(CN2Cc3nccn3CC2c2ccccc2)c1 (configuration not stated) | 137.8 |
